Source: PubChem BioAssay (National Center for Advancing Translational Sciences (NCATS))
Pol eta inh-1 = inhibitors of human DNA polymerase eta; Q9Y253; recombinant Pol eta, fluorescent DNA replication assay; Potency, µM (doses to about 114 µM), inactives show top-dose activity change, negative = inhibition, most hits filed as inhibitors; 1.2% of 390,000 active; AID 588591; further: potency means the concentration at half of the fitted maximal effect; on the % scale 0 is the no-effect control and ±100 the full control effect
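Fluorescent replication assay: 50 nM final substrate added after a 15 min room-temperature compound preincubation with 10 nM enzyme. Signal taken at 0 min and again at 10 min.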
Pol iota inh = inhibitors of human DNA polymerase iota; Q9UNA4; Pol iota fluorescent replication assay, 10 min; Potency, µM (highest dose often 115 µM), inactives show at the top dose activity, negative = inhibition, usual class: inhibitors; 1% of 390,000 active; AID 588590; further: potency means the concentration at half of the fitted maximal effect
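Pol iota at 10 nM preincubated 15 min with compounds at room temperature; reaction started with fluorescent substrate, 50 nM final. Fluorescence read kinetically at 0 and 10 min; buffer-only wells as negative control.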
Pol kappa inh-1 = blocks human DNA polymerase kappa activity. 0.53% of 400,000 active. purified Pol kappa, fluorescent DNA synthesis assay, 10 min. Potency, µM (doses to about 107 µM), inactives show top-dose activity, negative = inhibition, usual class: inhibitors; further: potency means the concentration at half of the fitted maximal effect; on the % scale 0 is the no-effect control and ±100 the full control effect
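Inhibition of 10 nM Pol kappa is measured by a fluorescent read-out at 0 and 10 min following addition of 50 nM substrate (final), with a 15-min room-temperature compound preincubation.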
PI5P4K alpha inh = PI5P4K alpha (human) kinase inhibition; PI5P4Kalpha enzyme, ADP-Glo luminescence, 60 min; hits give low values; max response, %; P48426; 1.2% of 330,000 active; AID 652105; active means max response of -50% or lower; inconclusive means between -30% and -50%; inactive means -30% or higher; further: value at the top dose of about 77 µM; on the % scale 0 is the no-effect control and ±100 the full control effect
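Human PI5P4Kalpha with substrate in 0.038 M HEPES pH 7.4, 0.28 mM EGTA, 0.1% CHAPS, 5% DMSO; reaction started with 5 microM ATP (final), 60 min at room temperature. ADP formed read by ADP-Glo luminescence.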
FEN1 inh = blocks human flap endonuclease 1; 0.35% of 390,000 active; Recombinant FEN1 flap cleavage, fluorescence, 15 min; P39748; Potency, µM (titrated, usually from 114 µM), inactives show at the top dose activity change, negative = inhibition, most hits filed as inhibitors; further: potency means the concentration at half of the fitted maximal effect; on the % scale 0 is the no-effect control and ±100 the full control effect; nearly all actives have a fitted effect of over 65% in size
Target sequence (P39748 whole entry, looked up): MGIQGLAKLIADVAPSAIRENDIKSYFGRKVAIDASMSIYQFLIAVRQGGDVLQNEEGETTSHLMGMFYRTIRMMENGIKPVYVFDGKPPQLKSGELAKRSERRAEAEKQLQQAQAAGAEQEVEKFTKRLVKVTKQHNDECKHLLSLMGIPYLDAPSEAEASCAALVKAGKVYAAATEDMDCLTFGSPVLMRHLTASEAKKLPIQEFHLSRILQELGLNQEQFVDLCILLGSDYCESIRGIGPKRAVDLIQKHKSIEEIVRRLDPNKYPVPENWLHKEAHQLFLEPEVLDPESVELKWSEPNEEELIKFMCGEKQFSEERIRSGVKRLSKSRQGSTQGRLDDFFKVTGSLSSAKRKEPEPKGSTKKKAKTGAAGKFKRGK
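Compounds are tested as a concentration series against 10 nM FEN1; after a 15 min room-temperature preincubation, 50 nM substrate starts cleavage, with plate reads at 0 and 15 min. Normalized responses are fitted by a Hill equation.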
Pol beta inh = inhibitors of human DNA polymerase beta; P06746; Pol beta primer extension/strand displacement, fluorescence kinetic; Potency, µM (doses to about 114 µM), inactives show top-dose activity change, negative = inhibition, usual class: inhibitors; 1.3% of 340,000 active; AID 485314; further: potency means the concentration at half of the fitted maximal effect; on the % scale 0 is the no-effect control and ±100 the full control effect
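Human Pol beta at 10 nM; strand-displacement substrate 50 nM final. Compound exposure 15 min at room temperature before start, reaction 10 min at room temperature.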
GALK inh confirm = galactokinase (human) inhibition, confirmation. 70% of 150 active. AID 2015. Potency, µM (doses to about 115 µM), inactives show at the top dose activity, negative = inhibition, actives largely listed as inhibitors. shares compounds with Pol eta inh-1. purified GALK, Kinase-Glo ATP depletion luminescence
Redox cycling = generates H2O2 by redox cycling, flagging GALK artifacts; shares compounds with Pol eta inh-1; Phenol red-HRP H2O2 redox cycling, absorbance 600 nm; Potency, µM (series often up to 115 µM), inactives show top-dose activity change, negative = H2O2 signal, usual class: inhibitors; 40% of 150 active
HEK293 tox = reduces HEK-293 cell viability in GALK counter-screen; Potency, µM (titrated, usually from 46.1 µM), for inactives: at the top dose activity change, negative = cytotoxicity, hits mostly inhibitors; 10% of 170 active; shares compounds with Pol eta inh-1; AID 2547; HEK-293 viability, ATP luminescence (CellTiter-Glo), 24/48 h; further: potency means the concentration at half of the fitted maximal effect; on the % scale 0 is the no-effect control and ±100 the full control effect
Pol kappa inh-2 = Pol kappa (human) inhibition, cherry-pick confirmation | shares compounds with Pol eta inh-1 | purified Pol-kappa, fluorescent strand-displacement substrate | Potency, µM, hits mostly inhibitors | 76% of 920 active | AID 720501; further: potency means the concentration at half of the fitted maximal effect
Pol eta inh-2 = Pol eta (human) inhibition, cherry-pick confirmation. shares compounds with Pol eta inh-1. Pol eta primer extension, TAMRA/BHQ fluorescence, 10 min. Potency, µM, hits mostly inhibitors. 64% of 2,600 active. AID 720502; further: potency means the concentration at half of the fitted maximal effect
Active calls of the source: *; u = inconclusive; x = no result shown. Hits are enriched below; roughly 2.8% of the tested compounds scored in any of these assays. Unless noted, the call rests on the fitted dose curve; in most records, active means well fitted curve in the direction sought with a large enough effect; inconclusive means small, poorly fitted or top-dose-only effect, or another doubt; inactive means no such curve, though single readings can be large; an effect the other way counts as inactive or inconclusive.

SMILES | Pol eta inh-1 | Pol iota inh | Pol kappa inh-1 | PI5P4K alpha inh | FEN1 inh | Pol beta inh | Pol eta inh-2 | others
CCCn1c(N)c(C(=O)CSc2nnc(-c3c[nH]c4ccccc34)n2C2CC2)c(=O)[nH]c1=O | -24% | 98% | -20% | -8 | 7% | x | x
Cc1noc(C)c1S(=O)(=O)Nc1ccc(C(=O)Nc2ccc(OC(F)(F)F)cc2)cc1 | -17% | 11% | 4% | 10 | -4% | 33% | x | GALK inh confirm=33µM*;Redox cycling=1%;HEK293 tox=u
Cc1cccc(NC(=O)CCc2nnc3ccc(NCc4ccco4)nn23)n1 | 25µM* | 36% | 1% | -21 | -1% | u | 76*
Cc1ccc(-c2ccc(C(=O)O)o2)cc1Cl | -3% | 17% | -17% | 0 | -3% | -1% | x
O=c1[nH]c(/C=C/c2ccc(Cl)cc2Cl)c([N+](=O)[O-])c(=O)[nH]1 | 20µM* | 50µM* | -14% | -78* | 4% | 32µM* | 76*
O=C(O)C1CN(c2nc(Cl)ccc2[N+](=O)[O-])C1 | 20µM* | 15% | -9% | -12 | 3% | 35µM* | 30* | Pol kappa inh-2=67*
Cc1ccc(C)c(CNc2ccc(S(=O)(=O)N3CCCCC3)cc2)c1 | -8% | -10% | -17% | -3 | 0% | x | x
O=C(COC(=O)CCC(=O)c1ccc(F)cc1)NCc1ccc(Cl)cc1 | -6% | -9% | -11% | -1 | -12% | x | x
O=C(Nc1ccc(S(=O)(=O)NC2=NCCCCC2)cc1)C1COc2ccccc2O1 (stereo unspecified) | -9% | 9% | -9% | 5 | -7% | -28% | x
CC(C)CC(NC(=O)/C(=C/c1ccco1)NC(=O)c1ccc(Br)o1)C(=O)O (stereo unspecified) | 22µM* | u | 71µM* | -8 | -23% | 0% | x | Pol kappa inh-2=u
CC(=O)c1ccc(NC(=S)Nc2cccc3cnccc23)cc1 | 10% | 42% | -14% | -19 | 0% | u | x | GALK inh confirm=u;Redox cycling=11µM*;HEK293 tox=2%
COC(=O)c1c(C)n(-c2ccccc2)c2ccc(O)cc12 | -3% | -10% | -6% | x | -9% | 0% | x
COc1ccc2[nH]c(C(=O)N(C)c3ccc(F)cc3F)cc2c1 | -3% | 138% | -8% | -5 | 5% | -24% | x
COc1cc(OC)c(NC(=O)NC(C)c2c(-n3cccc3)sc(C)c2C)cc1Cl (stereo unspecified) | x | 31% | -7% | x | -2% | 0% | x
CC#CCCCC(=O)Nc1cccc(C(=O)O)c1 | 14µM* | u | u | -5 | -11% | 4% | u
Cc1c(Cl)c(=O)n2c(=O)c(Cl)c(C)n12 | -6% | -7% | -3% | 0 | -10% | 29% | x
Cc1cc(/C=c2\sc3nc4ccccc4n3c2=O)c(C)n1-c1ccc(C(=O)O)cc1 | 22µM* | 45µM* | -38% | 2 | -13% | 22µM* | u
COC(=O)/C=C1\SC(=NC(=O)c2ccc(-c3ccccc3)cc2)NC1=O | 50µM* | u | -33% | -63* | -13% | x | u
COc1cc(/C=C/c2[nH]c(=O)[nH]c(=O)c2[N+](=O)[O-])cc([N+](=O)[O-])c1O | 22µM* | u | -16% | -84* | u | u | 60* | Pol kappa inh-2=u
O=C(CN1C(=O)S/C(=C\c2ccc(O)c([N+](=O)[O-])c2)C1=O)Nc1ccc(N2CCOCC2)cc1 | 2% | -10% | -8% | u | 15% | 1% | x
Cc1snc(S(=O)(=O)/C(C#N)=N/Nc2cccc(C(F)(F)F)c2)c1C#N | 1% | -2% | -21% | 27 | 0% | 21% | x | GALK inh confirm=24µM*;Redox cycling=1%;HEK293 tox=11%
CC(=O)Oc1cc(C(=O)OCC(=O)NC23CC4CC(CC(C4)C2)C3)cc(OC(C)=O)c1OC(C)=O | 3.2µM* | u | 18µM* | u | 14µM* | x | 9.5* | Pol kappa inh-2=8.4*
O=c1[nH]c(/C=C/c2cccc([N+](=O)[O-])c2)c([N+](=O)[O-])c(=O)[nH]1 | 25µM* | u | -3% | -67* | -3% | -21% | x | GALK inh confirm=38µM*;Redox cycling=2%;HEK293 tox=7%
O=c1[nH]c(COc2ccccc2)nc2ccccc12 | -3% | -10% | -6% | -1 | 13% | 14% | x
O=C1/C(=C/c2cccc(O)c2)SC(=S)N1CC1CCCO1 (stereo unspecified) | -18% | 28% | 5% | 3 | -1% | 6% | x
SMILES | Pol eta inh-1 | Pol iota inh | Pol kappa inh-1 | PI5P4K alpha inh | FEN1 inh | Pol beta inh | Pol eta inh-2 | others
COc1ccc(S(=O)(=O)NC(=O)C2(C)CCN2C(=O)C(C)(C)c2ccccc2)cc1 (stereo unspecified) | x | x | x | -1 | x | x | x
COc1cccc2c(N/N=C/c3ccccc3)cc(C)nc12 | 0% | -10% | 0% | -2 | -20% | 13% | x
CCOC(=O)C1CCN(C(=O)COC(=O)c2cc([N+](=O)[O-])ccc2N2CCOCC2)CC1 | -13% | 26% | -2% | -5 | 4% | x | x
Cc1[nH][nH]c(=O)c1C(c1ccc(-c2ccc(Cl)c(C(=O)O)c2)o1)c1c(C)[nH][nH]c1=O | 10µM* | 3.2µM* | 50µM* | -22 | u | -25% | 60* | GALK inh confirm=u;Redox cycling=4.7µM*;HEK293 tox=-7%;Pol kappa inh-2=24*
Cc1cccc(NC(=S)NC(=O)/C=C/c2ccco2)c1 | 50µM* | 20µM* | 79µM* | -64* | -25% | 32µM* | u
CCOc1cc(/C=C2\N=C(SC)SC2=O)cc([N+](=O)[O-])c1OC(C)=O | u | u | 45µM* | u | 50µM* | 22µM* | x | Pol kappa inh-2=84*
COc1cc(OC)c(NC(=O)/C=C/C(=O)O)cc1Cl | -16% | 85% | -6% | 7 | -2% | 2% | x
CCOc1cc(/C=C2\C(=O)ON=C2c2ccccc2)cc(Br)c1O | u | u | 0% | -79* | u | 5% | x | GALK inh confirm=u;Redox cycling=0%;HEK293 tox=6%
CCN(CC)C(=O)C1=C(C)N(Cc2ccc(OC)cc2)C(=O)C(CC(=O)NC(c2ccccc2)c2ccccc2)C1 (stereo unspecified) | -24% | x | x | 16 | x | x | x
